EP2 modulator: EP2 receptor modulators, cAMP readout, primary screen, cell-based, HTRF cAMP, PGE2 stimulation. induction, % at 25 µM. EP2-expressing cells, cAMP HTRF FRET, PGE2 co-stimulation. actives 0.83% (n = 260,000). AID 940, 2007. Prostaglandin E2 receptor EP2 subtype (Homo sapiens), P43116;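 active = compounds whose cAMP rise, as percent of the full-agonist control response, exceeds 60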;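 note: rat C6 glioma line stably carrying human EP2 under a CMV promoter; the protocol text gives 20 µM as final concentration; 100% = response of wells given 1 µM PGE2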
EP2 antag: human EP2 receptor antagonists, primary screen, TR-FRET cAMP, C6 glioma cells. AID 1422, 2008. inhibition, % at 25 µM. Prostaglandin E2 receptor EP2 subtype (Homo sapiens), P43116. actives 0.52% (n = 260,000). C6 glioma cells expressing human EP2; cells stimulated with saturating PGE2;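 active = percent inhibition above 40 after rounding to a whole number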;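 note: rat C6 glioma host cells with rolipram phosphodiesterase inhibitor present; the protocol text gives 20 µM as final concentration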
S1P3 antag: S1P3 receptor antagonists, primary screen, cell-based | CHO S1P3 NFAT-BLA reporter, FRET fluorescence, antagonist mode | inhibition, % at 4.98 µM | actives 0.27% (n = 170,000);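 active = inhibition above the plate cutoff, the mean inhibition of test wells on that plate plus 3 SD, cut at about 28% in these data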;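 note: cells challenged with S1P at its EC80 of 0.8 µM; blue over green emission ratio from cleaved BLA substrate after 4 h stimulation; 0% = S1P-stimulated wells and 100% = unstimulated DMSO-only wells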
KCC2 mod: KCC2 cotransporter modulators, thallium flux, primary screen, cell-based, HEK293 KCC2, FluoZin-2 fluorescence, MLSMR. KCC2 cells, thallium flux FluoZin-2 fluorescence. B-score of Tl+ flux slope (higher = more flux/activation; lower = inhibition) at 10 µM. AID 1456, 2008. actives 2.2% (n = 190,000);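 active = thallium flux slope and its plate-corrected score both differing from the plate sample mean at a set confidence after two filtering rounds, in either direction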;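 note: slope of fluorescence scaled to starting intensity during 10 to 20 s after thallium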
Target sequence (Q9H2X9 whole entry, looked up): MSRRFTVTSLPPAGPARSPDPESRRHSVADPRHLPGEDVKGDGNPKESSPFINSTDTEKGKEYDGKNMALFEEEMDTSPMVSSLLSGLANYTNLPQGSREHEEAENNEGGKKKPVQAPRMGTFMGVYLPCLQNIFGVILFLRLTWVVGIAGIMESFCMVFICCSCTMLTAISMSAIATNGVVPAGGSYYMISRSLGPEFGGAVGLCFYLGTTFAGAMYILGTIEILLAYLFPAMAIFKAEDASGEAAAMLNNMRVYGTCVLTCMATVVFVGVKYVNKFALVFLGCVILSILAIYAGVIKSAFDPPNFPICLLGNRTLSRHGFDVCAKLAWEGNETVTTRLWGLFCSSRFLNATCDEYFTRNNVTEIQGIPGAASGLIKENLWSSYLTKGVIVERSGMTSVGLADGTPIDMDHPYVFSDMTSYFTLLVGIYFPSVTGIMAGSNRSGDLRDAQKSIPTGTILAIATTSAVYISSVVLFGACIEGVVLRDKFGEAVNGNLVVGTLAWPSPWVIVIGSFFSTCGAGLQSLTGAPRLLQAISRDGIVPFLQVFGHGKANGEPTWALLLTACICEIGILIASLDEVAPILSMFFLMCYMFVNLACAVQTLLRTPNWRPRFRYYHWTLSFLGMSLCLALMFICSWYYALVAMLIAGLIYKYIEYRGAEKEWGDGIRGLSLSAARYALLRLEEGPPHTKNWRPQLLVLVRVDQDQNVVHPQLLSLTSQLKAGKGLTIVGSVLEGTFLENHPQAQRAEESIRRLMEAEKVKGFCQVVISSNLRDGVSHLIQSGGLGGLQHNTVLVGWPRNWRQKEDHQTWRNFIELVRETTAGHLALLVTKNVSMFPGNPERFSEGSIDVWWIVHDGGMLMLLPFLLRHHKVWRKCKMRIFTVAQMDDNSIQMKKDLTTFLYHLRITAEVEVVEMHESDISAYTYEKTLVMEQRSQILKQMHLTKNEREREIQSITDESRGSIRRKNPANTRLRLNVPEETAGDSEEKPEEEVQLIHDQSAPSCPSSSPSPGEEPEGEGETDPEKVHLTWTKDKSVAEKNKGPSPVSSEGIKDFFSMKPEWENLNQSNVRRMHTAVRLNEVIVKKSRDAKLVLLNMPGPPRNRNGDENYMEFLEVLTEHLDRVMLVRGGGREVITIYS
KCC2 sec1: KCC2 modulators in sodium-free buffer, confirmation, cell-based, HEK293 KCC2, thallium flux, secondary assay; FluoZin2 fluorescence; stronger effect = higher value; actives 15% (n = 3,700); normalised thallium flux (F/F0 slope) at 10 µM; shares compounds with KCC2 mod;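 active = thallium flux slope above the same plate's solvent-only control mean plus 3 SD; inconclusive = the two replicate wells disagree; inactive = no significant difference from solvent-only control wells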
KCC2 bumet counter: thallium flux persisting under bumetanide in KCC2 cells, confirmation, counter-screen for KCC2 modulator project, cell-based, HEK293 KCC2, FluoZin2, secondary assay 3. shares compounds with KCC2 mod. HEK293-KCC2 + bumetanide/ouabain; stronger effect = higher value. normalized thallium flux at 10 µM. actives 49% (n = 3,700). AID 1714, 2009;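 active = thallium entry rate above the same plate's blocked-transporter control wells by more than 3 SD; inconclusive = the two repeat wells disagree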;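 note: raw slope of fluorescence over initial fluorescence between 10 and 20 s after thallium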
KCC2 sec2: KCC2 modulators without ouabain present, confirmation, cell-based, HEK293 KCC2, thallium flux, FluoZin2, secondary assay 2; shares compounds with KCC2 mod; thallium flux FluoZin2 fluorescence; actives lie on both sides; F/F0 rise rate, 10–20 s post-thallium; normalized thallium flux at 10 µM; actives 23% (n = 3,700); AID 1715, 2009;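 active = thallium flux slope more than 3 SD above or below the plate's solvent-only control mean, mostly below; inconclusive = the two repeat wells disagreed; inactive = no significant shift from solvent-only controls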;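 note: raw slope with 0.1% DMSO as baseline and bumetanide as block control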
HEK293 Tl flux: thallium flux modulation in parental HEK cells, confirmation, counter-screen for KCC2 modulator project, cell-based, counterscreen 1; shares compounds with KCC2 mod; HEK293 parental cells, thallium flux FluoZin2, ouabain; baseline-ratio fluorescence slope, 10–20 s after thallium; thallium flux rate (normalised fluorescence) at 10 µM; actives 46% (n = 3,700); AID 1716, 2009;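 active = thallium flux rate significantly above the same plate's solvent-only control wells, beyond their mean plus 3 SD; inconclusive = the two replicate wells gave conflicting results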
KCC2 retest ouab: KCC2 inhibitors and activators, ouabain retest, confirmation, HEK-KCC2 cells. shares compounds with KCC2 mod. raw Tl+ flux slope (below DMSO = inhibition, above = activation) at 10 µM. HEK293-KCC2, thallium flux FluoZin2 fluorescence; bidirectional: low = inhibitor, high = activator. actives 48% (n = 3,700);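 active = thallium flux slope beyond 3 SD from same-plate DMSO control mean in most replicates, usually higher, sometimes lower; inconclusive = repeat tests gave conflicting results; inactive = no significant difference from controls in most replicates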;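 note: slope of initial-normalized fluorescence between seconds 10 and 20 after thallium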
HEK293 Tl flux2: native HEK Tl+ uptake effects, second counter-screen – HEK cells, counterscreen 2, counter-screen for KCC2 modulator project, confirmation; shares compounds with KCC2 mod; HEK293 parental, thallium flux FluoZin-2 fluorescence slope; thallium flux slope at 10 µM; actives 33% (n = 3,700);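 active = thallium flux slope above the same plate's solvent-control mean plus 3 SD in both duplicate wells; inconclusive = duplicate wells that disagreed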;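 note: run without ouabain in cells lacking the KCC2 cotransporter; slope of fluorescence scaled to its starting value between 10 and 20 s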
An asterisk follows results filed as active. Compounds with a hit are over-represented: about 3.1% of the library has one in this group of screens.

`CCN=C1S/C(=C\c2cc(OCC)c(O)cc2Br)C(=O)N1CC` gave EP2 modulator 49, EP2 antag 11, S1P3 antag 1 and KCC2 mod 0.47.
Cc1ccc(N(CC(=O)NCCSc2ccccn2)S(=O)(=O)c2ccc(F)cc2)cc1 was read as EP2 modulator 39, EP2 antag 9, S1P3 antag -4, KCC2 mod -4.2*, KCC2 sec1 0.0067, KCC2 bumet counter 0.005, KCC2 sec2 0.026*, HEK293 Tl flux 0.0069, KCC2 retest ouab inconclusive and HEK293 Tl flux2 0.01.
For COc1cccc(OC)c1C(=O)Nc1cc(C)nn1-c1nc2ccccc2[nH]1 the results were EP2 modulator 29, EP2 antag 10, S1P3 antag 7 and KCC2 mod 0.52.
O=C(c1cc2ccccc2oc1=O)N(Cc1ccc2c(c1)OCO2)Cc1cccs1 was read as EP2 modulator -23 and EP2 antag 1.
`CC(C)C(=O)N1CCC[C@H]1Cn1nc(-c2cccs2)ccc1=O` gave EP2 modulator -11.
Screening COc1ccccc1/C=N/NC(=S)NCc1ccco1 returned EP2 modulator 21, EP2 antag 6, S1P3 antag 11 and KCC2 mod 4.3.
Cc1cccc(-c2n[nH]c(=S)n2/N=C/c2ccc(C)s2)c1 was read as EP2 modulator 30, EP2 antag 12, S1P3 antag 1, KCC2 mod 13*, KCC2 sec1 0.011, KCC2 bumet counter 0.031*, KCC2 sec2 0.033, HEK293 Tl flux 0.016*, KCC2 retest ouab 0.028 and HEK293 Tl flux2 0.012*.
`NC(=O)/C(=N\OC(=O)c1ccco1)c1nc(-c2ccc(Br)cc2)cs1` gave EP2 modulator 0, EP2 antag 5, KCC2 mod 3.7*, KCC2 sec1 0.0075, KCC2 bumet counter 0.013*, KCC2 sec2 0.025*, HEK293 Tl flux 0.011*, KCC2 retest ouab 0.018 and HEK293 Tl flux2 0.0087.
For CCN(CC)CCn1c(=S)[nH]c2ccc(Br)cc2c1=O the results were EP2 modulator -15, EP2 antag 6, S1P3 antag -7, KCC2 mod 17*, KCC2 sec1 0.017, KCC2 bumet counter 0.017*, KCC2 sec2 0.031, HEK293 Tl flux 0.011*, KCC2 retest ouab 0.02 and HEK293 Tl flux2 inconclusive.
`CCC(CC)c1nnc(NC(C)=O)s1` gave EP2 modulator -14 and EP2 antag 14.
For Cc1onc(-c2ccccc2)c1C(=O)NNC(=S)NC(=O)c1ccc(Cl)cc1Cl the results were EP2 modulator -12, EP2 antag 9, S1P3 antag 1, KCC2 mod 16*, KCC2 sec1 inconclusive, KCC2 bumet counter 0.044*, KCC2 sec2 0.055*, HEK293 Tl flux 0.039*, KCC2 retest ouab 0.045* and HEK293 Tl flux2 0.042*.
For CCc1cc2cc(C)cc(C)c2[nH]c1=S the results were EP2 modulator 7, EP2 antag 10, S1P3 antag 6, KCC2 mod 124*, KCC2 sec1 0.0068, KCC2 bumet counter 0.024*, KCC2 sec2 0.11*, HEK293 Tl flux 0.11*, KCC2 retest ouab 0.086* and HEK293 Tl flux2 0.11*.
S=c1[nH]nc(-c2ccco2)n1/N=C/c1c(Cl)cccc1Cl was read as EP2 modulator 53, EP2 antag 6, S1P3 antag 8 and KCC2 mod 1.9.
Screening O=C(Nc1nnc(C2=COCCO2)o1)c1ccc(Cc2ccccc2)cc1 returned EP2 modulator 1, EP2 antag 7, S1P3 antag -6, KCC2 mod 7.3*, KCC2 sec1 0.0067, KCC2 bumet counter 0.019*, KCC2 sec2 0.031, HEK293 Tl flux 0.016*, KCC2 retest ouab inconclusive and HEK293 Tl flux2 0.019*.
Screening Cc1cccc2cc3c(N)c(C(=O)OC(C)C)sc3nc12 returned EP2 modulator -42 and EP2 antag 11.
Screening O=C(OC(C(=O)NC1CCCC1)c1ccccc1F)c1cccs1 (configuration not stated) returned EP2 modulator -7 and EP2 antag 9.
COC(=O)c1ccc2c(=O)n(CCCCCC(=O)NCCNC(C)=O)c(=O)[nH]c2c1 was read as EP2 modulator 4, EP2 antag 10, S1P3 antag -10, KCC2 mod 5.4*, KCC2 sec1 0.0084, KCC2 bumet counter 0.0069, KCC2 sec2 0.034, HEK293 Tl flux 0.0079, KCC2 retest ouab 0.022 and HEK293 Tl flux2 0.011.
Screening COc1ccc(-c2ccc(SCC(=O)N(C)C)nn2)cc1 returned EP2 modulator 11 and EP2 antag 14.
For N#C/C(=C\c1ccc(-c2ccc([N+](=O)[O-])cc2)o1)C(=O)Nc1nc(-c2cccs2)cs1 the results were EP2 modulator -28, EP2 antag 7, S1P3 antag -6 and KCC2 mod 1.9.
For CCCc1oc2c(c(=O)c1CC)C(=O)CC(C)(C)C2 the results were EP2 modulator 17, EP2 antag 5, S1P3 antag 8, KCC2 sec1 0.016, KCC2 bumet counter 0.0046, KCC2 sec2 0.028, HEK293 Tl flux inconclusive, KCC2 retest ouab 0.015 and HEK293 Tl flux2 0.011.
